The text below walks through data of ChEMBL document CHEMBL1157539, “Thousands of chemical starting points for antimalarial lead identification” (Nature, 2010).

SMILES strings stand for the structures.

Format in all cases: functional
In experiment [1] the test system is Plasmodium falciparum. Nature of the experiment: GSK_TCMDC: Inhibition of Plasmodium falciparum 3D7 in whole red blood cells, using parasite LDH activity as an index of growth. Test compounds present at 2uM.
Experiment [2] has as its system Plasmodium falciparum. The experiment in a line: GSK_TCMDC: Inhibition of Plasmodium falciparum Dd2 in whole red blood cells, using parasite LDH activity as an index of growth. Test compounds present at 2uM.
A further experiment has as its system HepG2. Nature of the experiment: GSK_TCMDC: Percent inhibition of human HepG2 cell line. Test compounds present at 10uM.

In the case of `CC1(C)NC(N)=NC(=N)N1OCc1cccc(Cl)c1Cl.Cl`, the Inhibition in the experiment on Plasmodium falciparum [1] was determined as 92%; with Plasmodium falciparum [2] it was 75%; in the experiment on HepG2 it was 68%.
As for `CN(C)CCCn1c(C(=O)OC(c2ccccc2)c2ccccc2)cc2cc(OCc3ccccc3)ccc21`, the Inhibition in the experiment on Plasmodium falciparum [1] is 82%; with Plasmodium falciparum [2], 85%; in the experiment on HepG2 it was 12%.
The corresponding values for `Cc1cccc2nc(-c3ccc(-c4ccc(CN5CCN(c6ccncc6)CC5)cc4)cc3)[nH]c12.O=C(O)C(F)(F)F` are 100%, 100% and 98%.
The corresponding values for `CCNc1cc(C(=O)N[C@@H](Cc2ccccc2)[C@H](O)CNCC(C)C)cc(N2CCCC2=O)c1` are 98%, 97% and 16%.
The corresponding values for `N=C(N)NN=CC(=O)Nc1ccc(Br)cc1.O=S(=O)(O)O` are 100%, 1% and 5%.
Regarding `CC(=O)Nc1cc(C(=O)Nc2cccc(-c3cccc(-c4nc5cc(C(F)(F)F)ccc5[nH]4)c3)c2)ccc1C`, the Inhibition worked out at 97% with Plasmodium falciparum [1], 43% in the experiment with Plasmodium falciparum [2] and 56% with HepG2.
The corresponding values for `CN(C)S(=O)(=O)c1ccc(Nc2nc(NCCC3C=NC=N3)nc3cc[nH]c(=O)c23)cc1` (stereo not given) are 96%, 63% and 8%.
The corresponding values for `COc1ccc(CCN(C)CCCCc2ccc(NC(=O)c3cccc4c(=O)c5cc(F)ccc5sc34)cc2)cc1OC` are 96%, 49% and 98%.
As for `CC(CN(C)C)Oc1ccc2nc(-c3cccc(OCc4ccccc4)c3)[nH]c2c1C#N` (stereo not given), the Inhibition came to 100% in the experiment on Plasmodium falciparum [1], 94% with Plasmodium falciparum [2] and 57% in the experiment with HepG2.
The corresponding values for `CC(C)c1ccc(NC(=O)c2ccc(C(=O)NC3CCN(CC4CCCCC4)CC3)cc2)cc1.O=C(O)C(F)(F)F` are 98%, 5% and 34%.
Turning to `Cl.O=C(NCCCCN1CCC(c2ccc3c(c2OCCO)CCCC3)CC1)c1ccc(-c2ccc(C(F)(F)F)cc2)cc1`, the Inhibition in the experiment on Plasmodium falciparum [1] is listed as 98%; in the experiment with Plasmodium falciparum [2], 38%; in the experiment on HepG2, 100%.
The corresponding values for `CCNS(=O)(=O)c1ccc(Oc2ccc([N+](=O)[O-])cc2)cc1` are 94%, 85% and 1%.
The corresponding values for `CCC(C)NC(=O)Nc1ccc(-c2cccc(-c3nc4ccccc4[nH]3)c2)cc1` (stereo not given) are 94%, 37% and 41%.
`Cc1ccc2c(=O)c3cc(C)ccc3[nH]c2c1`: the values for the Inhibition with Plasmodium falciparum [1], in the experiment with Plasmodium falciparum [2] and in the experiment on HepG2 were 96%, 94% and 10%, respectively.
For `O=C(N[C@@H](Cc1ccccc1)C(=O)NCCN1CCOCC1)c1ccc(O)c(-c2ccc(Cl)c(Cl)c2)c1`, the figures for the Inhibition with Plasmodium falciparum [1], in the experiment with Plasmodium falciparum [2] and in the experiment with HepG2 were 97%, 31% and 0%, respectively.
The corresponding values for `O=C(Nc1ccc(F)cc1)c1nc2ccccc2nc1Cl` are 80%, 62% and 44%.
The corresponding values for `O=C(NCC1CCC(C(=O)NCCN2CCCCC2)CC1)c1ccc(O)c(-c2ccc(Cl)c(Cl)c2)c1` (stereo not given) are 91%, 22% and 0%.
As to `C/N=C(/Nc1c(Cl)cccc1Cl)N(C)C.O=C(O)/C=C/C(=O)O`, the Inhibition with Plasmodium falciparum [1] is on record as 98%; with Plasmodium falciparum [2], 1%; in the experiment with HepG2 it was 0%.
Turning to `CCOc1cc(NCCCNc2ncc([N+](=O)[O-])cc2C)nc2ccccc12`, the Inhibition with Plasmodium falciparum [1] worked out at 84%; in the experiment with Plasmodium falciparum [2], 64%; with HepG2, 10%.
The corresponding values for `O=C(O)C(F)(F)F.c1ccc(CN2CCC(NCc3ccc(-c4ccc(CNC5CCCC5)cc4)cc3)CC2)cc1` are 100%, 98% and 24%.
Turning to `COc1ccc(C2CC(=O)C3=C(C2)NC(C)=C(C(=O)OC(C)C)C3c2ccc(O)cc2)cc1OC` (stereo not given), the results for the Inhibition in the experiment on Plasmodium falciparum [1], in the experiment on Plasmodium falciparum [2] and with HepG2 were 99%, 98% and 0%, respectively.
Take `CS(=O)(=O)Cc1ccc(Nc2nccc(-c3c(-c4cccc(NC(=O)C5CCCCC5)c4)nn4ncccc34)n2)cc1`: the values for the Inhibition in the experiment on Plasmodium falciparum [1], with Plasmodium falciparum [2] and with HepG2 were 98%, 99% and 31%, respectively.
The corresponding values for `Cc1c(-c2cccc(C(C)(C)NCCCN3CCCCC3)c2)cnc(N)c1C.Cl` are 95%, 2% and 5%.
The corresponding values for `CCCC(C)N(Cc1ccc(C(C)(C)C)cc1)C(=O)c1cccc(C#N)c1` (stereo not given) are 86%, 45% and 14%.
The corresponding values for `C=C[C@]1(C)C[C@@H](OC(=O)NC(=O)C2CCN(C(=O)CSc3ccccc3)CC2)[C@]2(C)[C@H](C)CC[C@]3(CCC(=O)[C@H]32)[C@@H](C)[C@@H]1O` are 93%, 74% and 0%.
Turning to `CCC[C@@H]([C@@H](Cc1ccc(C)s1)C(=O)N[C@@H](CNC(C)=O)C(=O)Nc1nccs1)N(O)C=O`, the Inhibition with Plasmodium falciparum [1] amounted to 97%; with Plasmodium falciparum [2], 96%; in the experiment with HepG2 it was 0%.
The corresponding values for `Cc1[nH]c(C)c(-c2ccc(CCc3cccc(C(F)(F)F)c3)nc2)c(=O)c1Cl` are 99%, 97% and 28%.
The corresponding values for `Cc1nc2c(=O)sc3ccccc3c2n1Cc1ccccc1` are 95%, 26% and 0%.
The corresponding values for `CC(C)c1ccc(OCC(O)CN(CCN2CCOCC2)C(=O)Nc2ccc(Br)cc2)cc1.O=C(O)C(F)(F)F` (stereo not given) are 98%, 44% and 6%.
With `CC(C)(C)OC(=O)c1c(NC(=O)/C=C/c2ccc(O)c(O)c2)sc2c1CCCC2`, the Inhibition with Plasmodium falciparum [1] is on record as 97%; with Plasmodium falciparum [2], 77%; in the experiment on HepG2, 4%.

Broadly, the Inhibition is the share of the control response that was lost under treatment. Higher therefore signals strong suppression.
